Experimental findings from PubChem BioAssay AID720706 (Broad Institute, 2013) are described below.

The whole screen tested about 350,000 compounds, of which about 5,500 (1.6%) were called active.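 The calls were made as follows: active = significant combined selectivity score with lowered wild-type GFP, culture density cut under 30%, mutant RFP and density less affected; inactive = any of these conditions unmet.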 The entries come from a sample that favours actives as a whole.

This assay is described as follows: reduced GFP signal of wild-type E. coli, primary screen, bacterial rRNA inhibitor project, GFP/RFP fluorescence, OD600, single point (AID 720706). The settings on record: E. coli WT GFP vs humanized-ribosome RFP mutants, 24 h; GFP signal change (wild-type ribosome): stronger effect = lower value, DMSO median 0, no signal -100; OD600 change: measured here: OD600 growth, DMSO median 0, no signal -100; RFP signal change: measured here: RFP humanized mutant strains, DMSO median 0, no signal -100, concentration not given here.
On to `COc1ccc(CCNC(=O)CN(c2ccccc2)S(C)(=O)=O)cc1`, for which the GFP signal change (wild-type ribosome) is 4.81% (inactive), the OD600 change was 11.8% and the RFP signal change was 2.52%.
For the molecule `C[C@@H]1CN([C@H](C)CO)C(=O)c2cc(NS(=O)(=O)c3ccc(F)cc3)ccc2O[C@@H]1CN(C)S(C)(=O)=O`, the GFP signal change (wild-type ribosome) is 3.23% (inactive), the OD600 change is 5.12% and the RFP signal change was -0.699%.
For the molecule `COc1ccc(NS(=O)(=O)c2cccc(C(=O)NCCc3ccc(S(N)(=O)=O)cc3)c2)cc1`, the GFP signal change (wild-type ribosome) was -0.729% (inactive), the OD600 change is -4.13% and the RFP signal change came to 2.24%.
For `O=S1(=O)N=C(N(CCO)/N=C/c2ccccc2F)c2ccccc21`, the GFP signal change (wild-type ribosome) is -21.1% (active), the OD600 change came to -9.01% and the RFP signal change is 2.34%.
The corresponding values for `CCCNC(=O)N1C[C@H](C)[C@@H](OC)CN(C)C(=O)c2ccc(NS(=O)(=O)CC(F)(F)F)cc2OC[C@@H]1C` are -0.684% (inactive), 1.48% and -1.07%.
As to `CC1CCN(c2c(NCc3ccc(C(=O)NCc4ccccc4)cc3)c(=O)c2=O)CC1`, the GFP signal change (wild-type ribosome) is -2.23% (inactive), the OD600 change came to 0.92% and the RFP signal change is 2.65%.
The corresponding values for `C[C@@H]1CCCCO[C@H](CN(C)C)[C@H](C)CN([C@@H](C)CO)C(=O)c2cc(NS(=O)(=O)c3cn(C)cn3)ccc2O1` are 3.31% (inactive), 6.19% and -1.01%.
With `CC(C)(C)n1ncc2c(=O)n(Cc3ccc(Cl)cc3)cnc21`, the GFP signal change (wild-type ribosome) is 1.17% (inactive), the OD600 change was 1.78% and the RFP signal change was found to be -4.59%.
The corresponding values for `COc1ccc2c3c(n(C)c2c1)[C@@H](CO)N(C(C)=O)CC31CCN(Cc2ccc(Cl)cc2)CC1` are -1.69% (inactive), -3.51% and 1.83%.
For `COc1cccc(S(=O)(=O)N2C[C@@H](O)COC[C@H]3O[C@@H](CC(=O)N4CCOCC4)CC[C@@H]32)c1`, the GFP signal change (wild-type ribosome) is 0.378% (inactive), the OD600 change is -0.728% and the RFP signal change is -3.58%.
Take `COc1ccc(CN2CCN(Cc3ccc(OC)c(OC)c3OC)CC2)cc1`: the GFP signal change (wild-type ribosome) was 13.2% (inactive), the OD600 change was 19.1% and the RFP signal change was -0.244%.
`CC(C)NC(=O)N(C)C[C@@H]1OCc2ccccc2-c2c(n(C)c3ccccc23)C(=O)N([C@@H](C)CO)C[C@H]1C`: the GFP signal change (wild-type ribosome) is 1.88% (inactive), the OD600 change was -5.55% and the RFP signal change amounted to -8.97%.
As to `C[C@@H]1CN([C@H](C)CO)S(=O)(=O)c2ccc(C#CC(C)(C)O)cc2O[C@@H]1CN(C)Cc1ccccc1`, the GFP signal change (wild-type ribosome) was 1.3% (inactive), the OD600 change was -3.23% and the RFP signal change is -1.75%.
As for `COc1ccc(NC(=O)N(C)C[C@@H]2Oc3ccc(NS(=O)(=O)c4ccc(C)cc4)cc3CC(=O)N([C@@H](C)CO)C[C@H]2C)cc1`, the GFP signal change (wild-type ribosome) was 0.124% (inactive), the OD600 change is -3.65% and the RFP signal change was 1.41%.
Take `O=S(=O)(NCCc1ccc(F)cc1)c1cccc2cccnc12`: the GFP signal change (wild-type ribosome) is -26.1% (inactive), the OD600 change was -23% and the RFP signal change was -1.09%.
As for `O=S(=O)(NC1CC2CCC1C2)c1ccc(Cl)cc1` (stereo not drawn), the GFP signal change (wild-type ribosome) is 3.91% (inactive), the OD600 change was determined as -2.44% and the RFP signal change turned out to be -1.19%.
The corresponding values for `COc1cccc(C(=O)NNC(=O)/C=C/c2ccccc2)c1` are 6.18% (inactive), 10.2% and 3%.
For `COc1ccc(O)c(C(=O)c2cnc3c(c2)c(-c2ccc(F)cc2)c(C#N)c(=O)n3C)c1`, in that order: -17% (active), 6.31% and 1.18%.
Turning to `Cc1cccc(NC(=O)c2ccc(S(=O)(=O)N(C)c3ccccc3)cc2)n1`, the GFP signal change (wild-type ribosome) is -16.8% (active), the OD600 change was -25% and the RFP signal change was 1.23%.
On to `CCN(CC)CCN(C(=O)c1ccc(N2C(=O)CCC2=O)cc1)c1nc2cc3c(cc2s1)OCO3`, for which the GFP signal change (wild-type ribosome) is 4.92% (inactive), the OD600 change worked out at -10.9% and the RFP signal change came out at -4.79%.
On to `CO[C@H]1CC[C@@H]2CCOc3c(C#N)cccc3C(=O)N(C)C[C@H](C)C(=O)N(C)C[C@H]1O2`, for which the GFP signal change (wild-type ribosome) was 3.92% (inactive), the OD600 change was determined as -1.31% and the RFP signal change came out at -1.65%.
Regarding `CCC(=O)Nc1ccc2c(c1)OC[C@H](C)N(Cc1ccccc1OC)C[C@@H](C)[C@@H](OC)CN(C)C2=O`, the GFP signal change (wild-type ribosome) is 0.179% (inactive), the OD600 change came out at 4.08% and the RFP signal change is 2.06%.
For the molecule `CC(C)c1ccc(NC(=S)NC2CC3C=CC2C3)cc1` (stereo not drawn), the GFP signal change (wild-type ribosome) was -37.3% (inactive), the OD600 change is -66.8% and the RFP signal change is 0.867%.
As to `CCOC(=O)N1CCN(C(=O)c2ccccc2N(Cc2ccccc2)S(=O)(=O)c2ccc(OC)cc2)CC1`, the GFP signal change (wild-type ribosome) is -25.8% (active), the OD600 change is -20.1% and the RFP signal change is 0.913%.
`Cn1nc(-c2ccccc2)c2cc([N+](=O)[O-])ccc21`: the GFP signal change (wild-type ribosome) is 0.085% (inactive), the OD600 change was 1.86% and the RFP signal change was determined as -0.696%.
As for `O=C(NCc1ccc2c(c1)OCO2)c1c(-c2ccsc2)sc2ccccc12`, the GFP signal change (wild-type ribosome) was -2.63% (inactive), the OD600 change is 5.46% and the RFP signal change was determined as -0.565%.
As for `Cn1c(SCC(=O)N2CCCCC2)nc2c(c1=O)SCC2`, the GFP signal change (wild-type ribosome) was 5.14% (inactive), the OD600 change was -0.579% and the RFP signal change was determined as -0.99%.
The corresponding values for `C[C@@H]1CN([C@@H](C)CO)C(=O)c2cc(NS(=O)(=O)c3cn(C)cn3)ccc2O[C@@H]1CN(C)Cc1ccc(C(=O)Nc2ccccc2N)cc1` are 5.78% (inactive), 6.33% and 3.25%.
With `COc1ccccc1NC(=O)N1C[C@@H](O)COC[C@H]2O[C@@H](CC(=O)NCc3ccccc3)CC[C@@H]21`, the GFP signal change (wild-type ribosome) is -2.42% (inactive), the OD600 change is -2.65% and the RFP signal change is 2.34%.
For `CCOc1ccccc1NC(=S)C(=C([O-])c1ccc2c(c1)OCCO2)[n+]1ccc(CC)cc1`, the GFP signal change (wild-type ribosome) was -17.2% (active), the OD600 change is -16.2% and the RFP signal change was 11.5%.
As for `CCOC(=O)CNC(=O)/C(=C\c1ccc(F)cc1)NC(=O)c1ccccc1`, the GFP signal change (wild-type ribosome) is 7.79% (inactive), the OD600 change is 7.99% and the RFP signal change is -0.754%.
